Screening data: PubChem, National Center for Advancing Translational Sciences (NCATS)
L3MBTL1 inh: inhibitors of human L3MBTL1; AID 485360; 230,000 compounds, 0.66% hits; Potency, µM (titrated, usually from 57.1 µM), without a hit: at the highest dose activity, negative = inhibition, hits mostly inhibitors; AlphaScreen L3MBTL1–H3K9me1 peptide binding; Q9Y468; also: % is scaled to controls: 0 for no effect and ±100 for the full control effect; nearly all actives have a fitted effect of over 60% in size
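AlphaScreen proximity signal between nickel-chelate acceptor and streptavidin donor beads (final 10 ug/mL) reports binding of 50 nM L3MBTL1 to 75 nM biotin-H3 K9me1 peptide; complex incubated with compounds 30 min at room temperature; cefsulodin titration as control.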
Sfp PPTase inh: Sfp phosphopantetheinyl transferase inhibition | Biochemical Sfp PPTase activity, qHTS | Potency, µM, without a hit: largest response in the series, negative = inhibition, actives largely listed as inhibitors | 310,000 compounds, 3.5% hits | AID 1490;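 also: the enzyme is Sfp with the accession as filed and its product quenches rhodamine fluorescence; 0% = enzyme reaction without inhibitor and -100% = no enzyme wells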
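With Hepes-Na pH 7.6 buffer containing 10 mM MgCl2, Sfp (15 nM) modified BHQ-2-YbbR (12.5 uM) using rhodamine-CoA (5 uM). Two reads 30 minutes apart at 525/598 nm yielded each well's rate.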
BAZ2B inh: blocks human BAZ2B | Potency, µM (highest dose often 114 µM), inactives show at the highest dose activity change, negative = inhibition, actives largely listed as inhibitors | Q9UIF8 | AlphaScreen BAZ2B-H3K14Ac peptide displacement | AID 504333 | 360,000 compounds, 4.4% hits; also: % is scaled to controls: 0 for no effect and ±100 for the full control effect; nearly all actives have a fitted effect of over 60% in size
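Multi-concentration screen (max 110 uM) measuring displacement of acetylated histone H3 peptide from BAZ2B by AlphaScreen, using 50 nM protein, 50 nM peptide and 10 ug/mL streptavidin donor plus Ni-chelate acceptor beads.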
G9a inh: G9a (human) methyltransferase inhibition. G9a H3K9 monomethylation, AlphaScreen, 2 h. Potency, µM (highest dose often 102 µM), inactives show top-dose activity, negative = inhibition, usual class: inhibitors. 350,000 compounds, 8.8% hits; also: % is scaled to controls: 0 for no effect and ±100 for the full control effect; nearly all actives have a fitted effect of over 75% in size
Target sequence (Q96KQ7 913-1193 limits assumed): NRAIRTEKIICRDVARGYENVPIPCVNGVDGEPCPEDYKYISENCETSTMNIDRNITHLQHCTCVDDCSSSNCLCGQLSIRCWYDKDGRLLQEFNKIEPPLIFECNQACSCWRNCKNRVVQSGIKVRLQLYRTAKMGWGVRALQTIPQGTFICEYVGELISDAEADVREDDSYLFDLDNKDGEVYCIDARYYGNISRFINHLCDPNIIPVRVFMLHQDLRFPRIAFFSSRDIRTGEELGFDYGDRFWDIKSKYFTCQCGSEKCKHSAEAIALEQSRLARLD
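Quantitative HTS format: methyltransferase activity on a biotin-tagged H3K9 peptide is measured by AlphaScreen, using a rabbit anti-monomethyl-H3K9 antibody with streptavidin donor and anti-IgG acceptor beads. Final levels are 20 nM enzyme, 500 nM peptide, 20 uM SAM; 2 h RT.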
HP1b binding inh: inhibitors of HP1-beta chromodomain binding to methylated histone tails. 390,000 compounds, 0.56% hits. AlphaScreen HP1-beta / biotin-H3K9me3 peptide binding. P83916. Potency, µM (highest dose often 114 µM), without a hit: at the top dose activity change, negative = inhibition, usual class: inhibitors; also: nearly all actives have a fitted effect of over 70% in size
Target sequence (P83916 whole entry, looked up): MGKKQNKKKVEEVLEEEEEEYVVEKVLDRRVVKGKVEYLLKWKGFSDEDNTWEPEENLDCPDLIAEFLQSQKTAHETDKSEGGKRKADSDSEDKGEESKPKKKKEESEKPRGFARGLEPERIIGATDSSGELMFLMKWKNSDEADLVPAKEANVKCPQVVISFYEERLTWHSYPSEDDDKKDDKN
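AlphaScreen: HP1-beta (50 nM) preformed 30 min with biotin-H3(1-18)K9me3 peptide (50 nM) in PBS pH 7.4, 0.01% Tween-20. Compound added for 30 min at RT, then streptavidin donor/nickel chelate acceptor beads (10 ug/mL) for 30 min.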
JMJD2A Tudor: blocks the human JMJD2A Tudor domain; AlphaScreen JMJD2A-Tudor / H3K4me3 peptide binding; Potency, µM (series often up to 114 µM), inactives show top-dose activity change, negative = inhibition, most hits filed as inhibitors; 390,000 compounds, 4.4% hits; AID 504339; also: % is scaled to controls: 0 for no effect and ±100 for the full control effect; nearly all actives have a fitted effect of over 50% in size
The depositor's hits bear a star; ? = inconclusive; · = not tested or not shown; [ ] = dose if it differs, or a comment. This is a sample that favours compounds with a hit; in the whole collection about 12% have one here. Calls follow the shape of the dose curve; as a rule, active = well fitted curve in the direction sought with a large enough effect; inconclusive = small, poorly fitted or top-dose-only effect, or another doubt; inactive = no such curve, though single readings can be large; an effect the other way counts as inactive or inconclusive. Potency is read from the fitted curve at half-maximal effect.

SMILES	L3MBTL1 inh	Sfp PPTase inh	BAZ2B inh	G9a inh	HP1b binding inh	JMJD2A Tudor
O=S(=O)(O)c1ccc2c(N=Nc3ccc(S(=O)(=O)O)c4ccccc34)c(O)c(S(=O)(=O)O)cc2c1	·	-23%	·	28µM*	·	·
COc1ccc(CNC(=O)CCC2N=C3c4ccccc4N=C(SCc4ccc(F)cc4)N3C2=O)cc1 (configuration not stated)	·	·	-7%	-10%[59 µM]	23%	-28%
CC1=NN(c2ccccc2)C(=O)/C1=C\c1sccc1C	-26%	-3%	7.1µM*	?	?	?
CN(C)C(CNC(=O)c1ccc(NC(=O)c2cccs2)cc1)c1ccccc1 (configuration not stated)	·	0%	3%	-17%	20%	-10%
CC1=CC(=O)c2c(O)ccc(O)c2C1=O	0.79µM*	25µM*	3.5µM*	-189%[59 µM]	·	·
CC(C)c1ccc(S(=O)(=O)Nc2ccc3oc4c(c3c2)C(=O)CC(C)(C)C4)cc1	·	·	12%	7%[59 µM]	24%	-13%
N#Cc1c(NC(=O)c2ccc(Cn3cc(Br)cn3)o2)sc2c1CCCCC2	1%	?	11%[57.1 µM]	13%	23%	-31%
COCCNCCCOc1ccc(Br)cc1Cl	3%	6%	?	10µM*	?	3.2µM*
S=C1NNC2(NN1)C1CC3CC(C1)CC2C3	-5%	-3%	-31%	8.9µM*	22%	?
COc1ccc(CNC(=O)c2ccc(-c3nc(CSc4ccccc4)c(C)o3)cc2)cc1OC	·	·	-24%	-4%[59 µM]	38%	-1%
c1ccc(-c2ccccc2OCCCN2CCCC2)cc1	?	-62%	?	10µM*	?	8.9µM*
Clc1cccc(N2CCN(c3nc4ccccc4n4cnnc34)CC2)c1	·	·	2%	-7%[59 µM]	8%	-14%
NC(=O)c1c(N)sc2c1CCCCC2	-14%	22µM*	5%	8.9µM*	18µM*	?
Cc1ccc(C)c(OCC(=O)OCC(=O)Nc2c(C)nn(-c3ccccc3)c2C)c1	10%	·	0%	?	31%	-16%
Fc1ccc(-n2c(=S)[nH]c3cccnc32)cc1	8%	28µM*	5%	·	71µM*	16µM*
O=C(C1CCN(Cc2ccccc2)CC1)N1CCN(C/C=C/c2ccccc2)CC1	0%	-30%	?	14µM*	?	?
Cc1cccc(CSc2nc3c(c(-c4cccs4)c2C#N)CN(C)CC3)c1	-6%	-26%	-37%	?	7%	?
C=CCn1c(-c2cccc([N+](=O)[O-])c2)n[nH]c1=S	·	?	-27%	13µM*	20%	5.6µM*
C#CCOc1c(Br)cc(/C=C2/C(=O)ON=C2C)cc1OCC	·	-68%	?	45µM*	13%	-13%
Cc1ccc(N(CC(=O)N=Nc2c(O)[nH]c3ccccc23)S(C)(=O)=O)c(C)c1	·	5%	-3%	-7%	-16%	?
Cc1ccc2onc(CNC(=O)NCc3ccccc3)c2c1	·	·	-16%	7%[59 µM]	-4%	-14%
Cc1nn(-c2ccccc2)c2c1N(CCCC(=O)NCc1ccc(OC(C)C)cc1)C(=O)CS2	·	·	-12%	6%[59 µM]	4%	-25%
COc1ccc2c(c1)[N+](C)(C)C(C)(C)C=C2C	·	-13%	-22%	?	?	18µM*
CCS(=O)(=O)n1nc(-c2ccc(Cl)cc2)nc1SC	3%	56µM*	26%	7%[59 µM]	92%	38%
COc1ccc(NC(=O)CC(NCCc2ccccc2)C(=O)O)c(OC)c1 (configuration not stated)	1%	-17%	-30%	28µM*	-5%	4.5µM*
CC(C)(C)c1ccc(-c2nc(SCC(=O)Nc3ccc(Cl)cc3)[nH]c(=O)c2C#N)cc1	·	·	79µM*	-16%[59 µM]	24%	-32%
CC1=C(C(=O)OC(C)C)C(c2cccs2)N2C(=O)CCSC2=N1 (configuration not stated)	-4%	8%	-19%	1%[59 µM]	4%	-23%
Cc1ccccc1NC(=O)C1Cc2ccccc2CN1C(=O)c1ccco1 (configuration not stated)	·	?	-11%	?	11%	-5%
